Reference: PubChem BioAssay (EPA / NIEHS)
Activity calls are given as the source filed them. Rule for the calls: active = hit-call score of the fitted dose curve at least 0.9, where 1 is the maximum; inactive = score below 0.9.

These compounds were tested on Interleukin 17F (IL17F), IL17F (gene 112744) (assay: BSK_BT_xIL17F: BioMAP Diversity Plus: BT Assay for Interleukin 17F (IL17F) Biomarker Activity (AID 2284243)). Settings: primary human B cells with PBMC.
Procedure: BSK_BT is a cell-based, multiplexed-readout assay that uses B cell and peripheral blood mononuclear cells, a human vascular primary cell co-culture, with measurements taken at 24 hours after chemical dosing in a microplate: 96-well plate.BSK_BT_xIL17F is an assay component measured in the BSK_BT assay. It measures secreted IL-17F related to regulation of gene expression using LumineX xMAP technology.Data from the assay component BSK_BT_xIL17F was analyzed at the endpoint, BSK_BT_xIL17F, in the positive analysis fitting direction relative to DMSO as the negative control and baseline of activity. Using a type of cytokine quantitation reporter, gain or loss-of-signal activity can be used to understand protein changes. To generalize the intended target to other relatable targets, this assay endpoint is annotated to the 'cytokine' intended target family, where the subfamily is 'interleukins'.
The levels of cell surface (or secreted, indicated by the prefix "s") biomarker endpoints were measured by ELISA. Overt cytotoxicity to cells in confluent adherent cultures (all systems other than the BT system) was assessed by measuring total protein levels using sulforhodamine B (SRB) staining in parallel cultures at the time of biomarker measurements, indicated as SRB endpoints. For proliferation assays for adherent cell types, individual cell types are cultured at sub-confluence and relative cell numbers quantified by SRB staining at time points optimized for each system (48 h: 3C and CASM3C systems; 72 h: BT and HDF3CGF systems; 96 h: SAg system). SRB was performed by staining cells with 0.1% SRB after fixation with 10% TCA and reading wells at 560 nm.Viability and proliferation of PBMC (T cells) was quantified by Alamar Blue reduction for the SAg and BT systems. For PBMC viability (referred to as PBMC Cytotoxicity within the assay endpoint names), cells were plated (75,000/well in a 96-well plate) and then chemical samples added for 1 h before addition of activators, SEB and TSST-1 (20 ng/mL final concentration each). Cells were incubated for 90 h. Then, Alamar Blue (20 uL/well) (Invitrogen, Cat DAL1100) was added for 6 h, and the plates were read with a fluorescence microplate reader at 546/580 nm (excitation/emission). For PBMC proliferation, cells were plated and activated as above but incubated for only 16 h prior to addition of Alamar Blue. Plates were read after 6 h.

SMILES | outcome | AC50
COc1cc(OC)nc(NC(=O)NS(=O)(=O)c2ncccc2C(=O)N(C)C)n1 | inactive | 
CCOC(=O)/C=C(C)/C=C/C[C@@H](C)CCCC(C)C |  | 25.6 µM (active)
COP(=S)(OC)Oc1cc(Cl)c(Cl)cc1Cl | inactive | 
O=C(OC1CCCCC1)c1ccccc1C(=O)OC1CCCCC1 |  | 30.8 µM (active)
ClC(Cl)=C(Cl)C(Cl)=C(Cl)Cl | inactive | 
CCNc1nc(NC(C)(C)C)nc(SC)n1 |  | 20 µM (active)
CC1(C)Cc2cccc(O)c2O1 | inactive | 
Oc1c(I)cc(I)cc1I | inactive | 
O=Cc1cccc(Oc2ccccc2)c1 | inactive | 
O=S(=O)(c1ccc(Cl)cc1)c1ccc(Cl)cc1 | inactive | 
CCOP(=S)(OCC)Oc1ccc(S(C)=O)cc1 (stereo unspecified) | inactive | 
COC[C@H](C)N(C(=O)CCl)c1c(C)csc1C | inactive | 
CC(=O)C(Cl)C(=O)N(C)C (stereo unspecified) |  | 28.8 µM (active)
CCOP(=S)(OCC)SCCS(=O)(=O)CC | inactive | 
CCCCCCCCC(=O)NCc1ccc(O)c(OC)c1 | inactive | 
Nc1ncc([N+](=O)[O-])s1 | inactive | 
O=C(O)CCC(F)(C(F)(F)F)C(F)(F)F | inactive | 
ClC1=C(Cl)[C@]2(Cl)[C@H]3[C@H]([C@H]4C=C[C@H]3C4)[C@@]1(Cl)C2(Cl)Cl |  | 27 µM (active)

SMILES | outcome | AC50
COC(=O)c1sccc1S(=O)(=O)NC(=O)Nc1nc(C)nc(OC)n1 | inactive | 
CCCCC(CC)CO[N+](=O)[O-] (stereo unspecified) | inactive | 
O=C(O)C(F)(F)C(F)(F)C(F)(F)C(F)(F)C(F)(F)C(F)(F)F | inactive | 
Nc1ccc(-c2ccc(N)c(Cl)c2)cc1Cl |  | 20 µM (active)
NC(=S)Nc1ccccc1 | inactive | 
BrCCBr | inactive | 
CCSC(C)CC1CC(=O)C(C(CC)=NOC/C=C/Cl)=C(O)C1 (stereo unspecified) | inactive | 
CC(C)CCCCCCOC(=O)c1ccccc1C(=O)OCCCCCCC(C)C | inactive | 
OCc1ccco1 |  | 9.51 µM (active)
O=C(O)C(F)(F)C(F)(F)C(F)(F)C(F)(F)C(F)(F)C(F)(F)C(F)(F)C(F)(F)C(F)(F)C(F)(F)F | inactive | 
Nc1cccc2ccccc12 | inactive | 
COP(=S)(OC)Oc1c(Cl)cc(C)cc1Cl | inactive | 
CC(C)c1ccc(CO)cc1 | inactive | 
COP(=S)(OC)Oc1ccc(S(=O)(=O)N(C)C)cc1 | inactive | 
O=[N+]([O-])c1ccc2c3c(cccc13)CC2 | inactive | 
COP(=S)(OC)Oc1ccc(Sc2ccc(OP(=S)(OC)OC)cc2)cc1 | inactive | 
Oc1ccc(-c2ccccc2)cc1 | inactive | 
C(=NC1CCCCC1)=NC1CCCCC1 |  | 13.4 µM (active)
